The values below come from PubChem BioAssay AID1851 (National Center for Advancing Translational Sciences (NCATS), 2009).

Out of some 16,000 compounds screened, about 5,100 (32%) were called active. Not shown: some 25% with an inconclusive outcome. Calls follow the shape of the dose curve; as a rule, active = well fitted curve in the direction sought with a large enough effect; inconclusive = small, poorly fitted or top-dose-only effect, or effect the other way; inactive = no such curve, though single readings can be large or run the other way. The list shows a part of the results.
% is scaled to controls: 0 for no effect and ±100 for the full control effect.

The target in this assay is Cytochrome P450 3A4 (Homo sapiens) (UniProt P08684). In words: Cytochrome panel assay with activity outcomes. To be noted: recombinant CYP, pro-luciferin dealkylation, luminescence, p450-cyp3a4; series mostly up to 57.1 µM; activity, negative = inhibition: at the top concentration.
Cytochrome P450 3A4 (Homo sapiens), sequence (P08684 whole entry, looked up): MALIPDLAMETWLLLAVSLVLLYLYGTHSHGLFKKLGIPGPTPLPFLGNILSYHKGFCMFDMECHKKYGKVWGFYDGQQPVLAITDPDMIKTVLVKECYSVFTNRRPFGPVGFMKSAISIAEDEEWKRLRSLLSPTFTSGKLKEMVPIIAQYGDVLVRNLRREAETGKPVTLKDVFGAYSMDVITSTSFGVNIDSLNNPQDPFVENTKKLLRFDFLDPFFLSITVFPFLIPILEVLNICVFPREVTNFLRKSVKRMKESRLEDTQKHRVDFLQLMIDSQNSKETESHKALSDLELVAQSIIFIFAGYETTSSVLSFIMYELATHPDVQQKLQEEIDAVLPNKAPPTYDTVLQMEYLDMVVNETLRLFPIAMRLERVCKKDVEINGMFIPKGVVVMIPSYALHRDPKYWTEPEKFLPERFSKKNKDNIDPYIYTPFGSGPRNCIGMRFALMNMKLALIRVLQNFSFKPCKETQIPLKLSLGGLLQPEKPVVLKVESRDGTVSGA
As to `Cc1cccc(C)c1NC(=O)N1CCC(N2CCCCC2)CC1`, the “activity, negative = inhibition” value was -21.5% (inactive).
Take `N[C@@](CCc1ccccc1)(C(=O)O)c1ccccc1`: the activity, negative = inhibition was -0.157% [at 11.4 µM] (inactive).
Still for that read-out and setting: in the case of `C#CCCCO/N=C1/[C@H]2O[C@@H]2[C@@H](O)[C@H]2[C@H]1CCn1c(=O)n(C)c(=O)n12` it was -24.7% [at 11.4 µM] (inactive). Take `CCCCCCCCC(=O)NCc1cc(OC)c(O)cc1I`: the AC50 was 3.16 µM (active).
With `O=C(CC1CCCC1)Nc1ccc2c(c1)CCC2`, the AC50 is 14.1 µM (active).
With `COc1ccc(S(=O)(=O)N(CC(=O)N2CCCC2)Cc2ccccc2)cc1`, the half-maximal activity concentration (AC50) was 4.47 µM (active).
Regarding `N=c1nc(N)nc(N)n1-c1ccc(S(N)(=O)=O)cc1`, the activity, negative = inhibition is -8.91% [at 11.4 µM] (inactive).
With `C[C@H]1[C@H](C)OC(=O)C[C@H](O)C[C@H](O)C[C@H](O)CC[C@H](O)[C@H](O)CC(=O)C[C@H](O)[C@H](C(=O)O)[C@H](O)C[C@H](O[C@@H]2O[C@@H](C)[C@H](O)[C@@H](N)[C@@H]2O)C=CC=CC=CC=CCCC=CC=C[C@@](C)(O)[C@H]1O`, the activity, negative = inhibition is 7.28% [at 11.4 µM] (inactive).
In the case of `NCCS(=O)O`, the “activity, negative = inhibition” value was -9.4% (inactive).
Same read-out and setting: the figure for `COc1ccc(NC(=O)c2ccc3c(=O)n(Cc4ccco4)c(=S)[nH]c3c2)c(OC)c1` is -27% (inactive).
Regarding `O=C(Nc1ccc(N2CCCCC2)cc1)c1cncc(Br)c1`, the AC50 is 1.41 µM (active).
Take `O=C(O)c1nn(-c2ccccc2)nc1-c1nn(-c2ccccc2)nc1C(=O)O`: the “activity, negative = inhibition” value was 11.6% (inactive).
For `O=C1CC(N(O)C2CC(=O)N(Cc3ccccc3)C2=O)C(=O)N1Cc1ccccc1` (centres undefined), the AC50 is 10 µM (active).
With `CCCCN(c1ccccc1)c1ncnc2c1cnn2C`, the activity, negative = inhibition is -28% [at 11.4 µM] (inactive).
Consider `CN(C)c1nc(-c2ccccc2C(F)(F)F)nc2ccccc12`, for which the “activity, negative = inhibition” value was -23.4% (inactive).
As to `CCOC(=O)N1CCN(S(=O)(=O)c2ccc3[nH]cc(C(=O)O)c(=O)c3c2)CC1`, the “activity, negative = inhibition” value was -14.5% (inactive).
On the same count and under the same terms, the figure for `Cc1ccc(NC(=O)CCC(=O)NNC(=O)c2cccs2)c(C)c1` is -1.38% [at 2.29 µM] (inactive).
On the same count and under the same terms, the figure for `Cc1cc2nc3c(=O)[nH]c(=O)nc-3n(CC(O)C(O)C(O)CO)c2cc1C` (centres undefined) is -18.2% [at 25.6 µM] (inactive); for `C=CCN=C(NC#N)SCc1ccccc1` it is -3.62% [at 2.29 µM] (inactive); for `CC(=O)OC[C@@H]1O[C@H](C/C=N\O[C@@H](C)c2cn([C@H]3COC[C@H]3O)nn2)C=C[C@@H]1OC(C)=O` it is -11.8% [at 11.4 µM] (inactive).
With `Cc1oc(-c2ccccc2Cl)nc1CSCC(=O)NC1CC1`, the AC50 was 4.47 µM (active).
Consider `CC(C/C=N/NC(=O)COc1cc(Cl)ccc1Cl)c1ccccc1` (centres undefined), for which the AC50 was 14.1 µM (active).
On to `CC/C(=N/Nc1ccccc1)c1cnnc(SC)n1`, for which the half-maximal activity concentration (AC50) is 25.1 µM (active).
Turning to `O=[N+]([O-])c1cccc(-c2nc(-c3ccncc3)no2)c1`, the AC50 is 0.562 µM (active).
On to `O=C(c1cc(C(F)(F)F)cc(C(F)(F)F)c1)N1CCC[C@@]2(CCN(Cc3ccncc3)C2)C1`, for which the AC50 was 0.501 µM (active).
In the case of `CCc1cc2c(=O)c(-c3nc4ccccc4n3C)c(C)oc2c(CN(CC)CC)c1O`, the “activity, negative = inhibition” value was -26.8% (inactive).
The same measure, in the same setting: in the case of `O=C(O)c1nc(-c2ccccc2)[nH]c1C(=O)O` it was -3.83% [at 11.4 µM] (inactive); in that of `CCC1=C(C)CN(C(=O)NCCc2ccc(S(=O)(=O)NC(=O)NC3CCC(C)CC3)cc2)C1=O` (centres undefined), -25.9% [at 25.6 µM] (inactive).
Take `CC(C)=C[C@H]1[C@@H](COC(=O)c2ccccc2Cl)C1(C)C`: the activity, negative = inhibition was -18.7% [at 11.4 µM] (inactive).
Usually AC50 stands for the midpoint of the concentration-response curve, whichever way the signal moves.
As for `COc1ccc2[nH]cc(CCNc3ncncc3-c3ccc(C(=O)N(C)C)cc3)c2c1`, the AC50 was 1 µM (active).
For the compound `CCNc1ncc2nc(C)c(=O)n(C3CC3)c2n1`, the AC50 result is “inactive”.
In the case of `O=C(c1cc(O)c(O)c([N+](=O)[O-])c1)c1ccccc1F`, the AC50 was 20 µM (active).
With `C[C@@](N)(Cc1c[nH]c2ccccc12)C(=O)O`, the activity, negative = inhibition was -19.3% [at 11.4 µM] (inactive).
Still for that read-out and setting: in the case of `Cc1noc(C)c1-c1cc(NCc2ccccc2)ncn1` it was -7.55% (inactive).
As to `Cc1ccc(-n2c(=O)c3sccc3n(CC(=O)NCc3ccco3)c2=O)cc1F`, the “activity, negative = inhibition” value is -1.5% (inactive).
Still for that read-out and setting: in the case of `c1ccc2oc(C3=NCCN3)cc2c1` it was -11.9% (inactive).
With `O=c1c[n+](CCCC[n+]2cc(=O)o[nH]2)[nH]o1`, the activity, negative = inhibition is -11.2% [at 11.4 µM] (inactive).
For the compound `O=C(CN1C(=O)NC2(CCCCCC2)C1=O)N1CCN(S(=O)(=O)c2ccc(Cl)cc2)CC1`, the AC50 was 6.31 µM (active).
For `COc1cc(/C=N/Nc2snc(SC)c2C#N)cc(OC)c1OC`, the AC50 was 7.94 µM (active).
Regarding `CC(=O)NC1=NC(=O)CS1`, the “activity, negative = inhibition” value was -4.9% (inactive).
As to `Cc1cc(C(F)(F)F)n2nc(-c3cnn(C)c3C(F)(F)F)c(Cl)c2n1`, the “activity, negative = inhibition” value was -19% (inactive).
Take `N/C(CC/C(N)=N/O)=N\O`: the activity, negative = inhibition was -5.56% [at 11.4 µM] (inactive).
For `CNC(=O)CCc1nc(-c2ccc(C(C)(C)C)cc2)no1`, the “activity, negative = inhibition” value is -15.1% (inactive).
Regarding `Cc1ccccc1-c1nccc(NCc2cccnc2)n1`, the concentration at half-maximal activity (AC50) is 3.98 µM (active).
For the compound `CCO[C@H](c1cc(OC)cc([N+](=O)[O-])c1OC)[C@H](C)/C=C\CC(=O)OC`, the half-maximal activity concentration (AC50) was 3.98 µM (active).
`Cc1noc(C)c1-c1ccc2ncnc(NC3CCNCC3)c2c1`: the “activity, negative = inhibition” value is -15.9% (inactive).
Take `Cc1ccc(C)c(-c2cc(C(=O)Nc3nccs3)c3ccccc3n2)c1`: the AC50 is 2.82 µM (active).
`COc1ccccc1OCCCOc1ccc([N+](=O)[O-])cc1Cl`: the AC50 was 14.1 µM (active).
Take `Cc1cccc(Cc2c(C)nc3nc(SCC(=O)NCc4ccco4)nn3c2C)c1`: the AC50 was 11.2 µM (active).
Regarding `N#CCCn1c(=O)cnc2cnc(N3CCOCC3)nc21`, the “activity, negative = inhibition” value is -3.94% (inactive).
For `COc1ccc(-n2c(=S)[nH]c3cc(C(=O)NCCCN4CCCC4=O)ccc3c2=O)cc1`, the “activity, negative = inhibition” value was -2.66% (inactive).
The same measure, in the same setting: in the case of `O=C(c1ccccc1)N(Cc1ccco1)C1CCS(=O)(=O)C1` (centres undefined) it was -11.5% (inactive).
`Cc1ccc(S(=O)(=O)Oc2cc(S(=O)(=O)O)cc3cc(S(=O)(=O)O)cc(N)c23)cc1`: the activity, negative = inhibition was 0.193% [at 11.4 µM] (inactive).
Still for that read-out and setting: the figure for `Cc1cc(Cl)ccc1OC(C)C(=O)Nc1ccc(S(=O)(=O)Nc2cnc3ccccc3n2)cc1` (centres undefined) is -1.77% [at 2.29 µM] (inactive); for `CC(C)OC(=O)C1=C2SCC(=O)N2C(N)=C(C#N)C1` it is -16.2% [at 11.4 µM] (inactive); for `CCOC(=O)CCN1C(=O)[C@H]2[C@H]3[C@H](O)[C@H](O)C/C(=N/OCC(C)C)[C@@H]3CC[C@@H]2C1=O` it is -27.7% [at 11.4 µM] (inactive).
On the same count and under the same terms, the figure for `C[C@]1(c2ccccc2)OC(C(=O)O)=CC1=O` is -9.78% (inactive).
For `CSc1nc(C)c2c(n1)N(c1ccc(C(C)C)cc1)CC2`, the “activity, negative = inhibition” value was -16.2% (inactive).
`COc1cc(/C=C(/C#N)c2nc3ccccc3[nH]2)ccc1Oc1ncccc1[N+](=O)[O-]`: the AC50 was 1.58 µM (active).
For `COC(=O)[C@@]1(Cc2ccc(OC)cc2)[C@@H]2[C@@H](CC(=O)[C@H]2CC(=O)C(=O)N2CCCC2)CN1C(=O)c1ccccc1`, the AC50 was 0.794 µM (active).
Turning to `O=[N+]([O-])c1ccc(Nc2nc(N/N=C\c3ccc4c(c3)OCO4)nc(N3CCCCC3)n2)cc1`, the AC50 was 1.26 µM (active).
For the compound `Cc1ncc([N+](=O)[O-])n1CC(C)O` (centres undefined), the “activity, negative = inhibition” value was 20.5% (inactive).
For `COc1ccc2[nH]cc(CCNc3ncnc4ccc(-c5ccc(C(=O)N(C)C)cc5)cc34)c2c1`, the concentration at half-maximal activity (AC50) is 2.51 µM (active).
Same read-out and setting: in the case of `COc1cccc(NC(=O)c2cc(-c3cccnc3)nc3c(Cl)cccc23)c1` it was 2.24 µM (active); in that of `O=C(CCCCn1c(=S)[nH]c2ccsc2c1=O)NCc1ccco1`, 7.08 µM (active); in that of `COc1ccc(C(C(=O)NC2CCCCC2)N(C(=O)Cc2c[nH]c3ccccc23)c2ccc(NC(C)=O)cc2)cc1OC` (centres undefined), 3.16 µM (active).
In the case of `COc1cc2nc(SCc3ccc(Cl)cc3Cl)n(Cc3cccs3)c(=N)c2cc1OC`, the half-maximal activity concentration (AC50) was 2 µM (active).
As to `CCOC(=O)c1ccc(-c2ccc(/C=C(\C#N)C(=O)NCC3CCCO3)o2)cc1` (centres undefined), the AC50 was 20 µM (active).
For the compound `O=C(Nc1nnc(C2CC2)s1)c1ccc(S(=O)(=O)c2ccccc2)cc1`, the “activity, negative = inhibition” value is 25.6% (inactive).
On to `CC1=CC(=O)C=CC1(C)C(Cl)(Cl)Cl` (centres undefined), for which the activity, negative = inhibition was 2.38% [at 2.29 µM] (inactive).
In the case of `O=C(c1ccccc1)c1nc2ccccc2n(CCCn2c(=O)c(C(=O)c3ccccc3)nc3ccccc32)c1=O`, the AC50 was 1.41 µM (active).
As to `O=C(c1sc2ccccc2c1Cl)N1CCN(c2ccc(F)cc2)CC1`, the AC50 is 14.1 µM (active).
On the same count and under the same terms, the figure for `COc1ccc(CCNC(=O)CCN2C(=O)C(C)Oc3ccc(C)cc32)cc1OC` (centres undefined) is 1.78 µM (active).
On the same count and under the same terms, the figure for `Cc1ccc(OCC(=O)N/N=C\c2c(C)n(C)c3ccccc23)c([N+](=O)[O-])c1` is 7.08 µM (active).
Take `O=S(=O)(O)CCCc1cccc2ccccc12`: the activity, negative = inhibition was -8.32% [at 11.4 µM] (inactive).
As to `Cc1c(/N=C/c2ccco2)n(Cc2ccccc2)c2ccccc12`, the AC50 was 7.08 µM (active).
As for `CCC(CC)C(=O)NCCN1CCN(C(=O)C(CC)CC)CC1`, the activity, negative = inhibition was 2.98% [at 2.29 µM] (inactive).
In the case of `O=C(N/N=C/C=C/c1ccc([N+](=O)[O-])cc1)c1cccs1`, the “activity, negative = inhibition” value was -1.51% (inactive).
Still for that read-out and setting: in the case of `Cc1cc(S(=O)(=O)NCCN(C)C)c(C)s1` it was -9.29% (inactive).
For `CCS(=O)(=O)N1CCC(C(=O)NCC2CCCO2)CC1` (centres undefined), the “activity, negative = inhibition” value is 1.97% (inactive).
As for `CC1(C)SC(=S)N(Cc2ccc3c(c2)OCO3)C1N(O)C(=O)NC1CCCCC1` (centres undefined), the AC50 is 1.12 µM (active).
With `Cc1ccc(-n2nnnc2C(=Cc2ccc(N(C)C)cc2)c2nnnn2-c2ccc(C)cc2)cc1`, the AC50 was 3.16 µM (active).
With `COCC(=O)N1CCC2(CCCN(Cc3ccccc3)C2)CC1`, the “activity, negative = inhibition” value was -23.3% (inactive).
For `COc1cccc(CSc2nnc(C(F)(F)F)n2Cc2ccc(F)cc2)c1`, the AC50 is 28.2 µM (active).
Turning to `O=C(Nc1ccccc1)N1CC2(CCN(C(=O)c3cnccn3)CC2)C1`, the “activity, negative = inhibition” value is 0.638% (inactive).
On to `Brc1ccc(-c2csc(N3CCC(c4ccccc4)C3)n2)cc1` (centres undefined), for which the AC50 result was “inactive”.
Still for that read-out and setting: the figure for `COc1ccccc1CNc1ncncc1-c1ccc2c(c1)OCO2` is 0.2 µM (active).
In the case of `COc1cc(C)cc(OC)c1/C=C\C(=O)O`, the activity, negative = inhibition is -4.32% [at 11.4 µM] (inactive).
For the compound `CN(N=O)C(=O)N[C@H]1C(O)OC(CO)[C@@H](O)[C@H]1O` (some centres undefined), the “activity, negative = inhibition” value was -11.7% (inactive).
For `COC(=O)C/C=C\[C@@H](C)[C@@H](/C=N\OC[C@@H]1O[C@H](c2ccccc2)C=C[C@@H]1Oc1ccc(OC)cc1)NS(=O)(=O)c1ccc(C)cc1`, the half-maximal activity concentration (AC50) is 5.01 µM (active).
As to `COc1ccc(-c2cc([C@H](O)[C@@H]3CCCCN3)c3ccccc3n2)cc1`, the activity, negative = inhibition was -6.63% [at 11.4 µM] (inactive).
`Cc1ccc(S(=O)(=O)N2CCOCC2)cc1NC(=O)COC(=O)CCC(=O)c1cccs1`: the AC50 is 11.2 µM (active).
Take `CCOC(=O)c1c(C)[nH]c(C)c1C(=O)COC(=O)c1cccc(S(=O)(=O)N(CC)CC)c1`: the AC50 was 0.316 µM (active).
As to `CCCNC(=O)OC[C@@H]1O[C@H](CCO/N=C(\C)CCN2CCc3nc(-c4ccccc4)c(-c4ccccc4)cc3C2)C=C[C@@H]1Oc1ccc(OC)cc1`, the concentration at half-maximal activity (AC50) is 3.16 µM (active).
